L929 necroptosis = L929 zVAD cell death inhibition. viability rescue, % at 10 µM. 0.38% of 220,000 active. L929 zVAD necroptosis rescue, ATP luminescence, 24 h; with zVAD 60 µM. AID 1377;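 active = activation, scaled between plate controls, above about 75%, limit read from the data; inactive = activation under that limit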;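 note: 0% = zVAD with DMSO and 100% = DMSO alone without zVAD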
PKD1 inh = PKD1 (human) kinase inhibition. Q15139. PKD1 kinase fluorescence polarization assay. inhibition, % (no concentration beside the values). 0.056% of 200,000 active. AID 797; in the data active = inhibition above about 50%
TNF death inh = inhibitors of TNF-alpha induced necroptosis in Jurkat FADD-/- cells; 0.068% of 220,000 active; Jurkat FADD-/- TNF necroptosis rescue, ATP luminescence, 24 h; 0 = TNF only, 100 = no-TNF cells; activation (protection from cell death), % at 10 µM;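 active = activation, meaning protection from cell death, of at least 50% relative to plate controls; inactive = activation below 50%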;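 note: necroptosis triggered by 40 ng/mL TNF-alpha added together with compound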
PERK inh = human PERK inhibition, primary cell-based screen; Q9NZJ5; CHO PERK-DD fusion, SEAP luminescence translation reporter; inhibition, % at 5.6 µM; 0.17% of 220,000 active;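 active = inhibition above the mean inhibition of all tested compounds plus 3 SD, set separately per screening campaign, cut at about 2.9% in these data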;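 note: PERK kinase domain activated by AP20187 dimerizer at 100 nM; 0% = DMSO with dimerizer and 100% = rapamycin at 8.4 µM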
Target sequence (Q9NZJ5 whole entry, looked up, the tested form may be a part): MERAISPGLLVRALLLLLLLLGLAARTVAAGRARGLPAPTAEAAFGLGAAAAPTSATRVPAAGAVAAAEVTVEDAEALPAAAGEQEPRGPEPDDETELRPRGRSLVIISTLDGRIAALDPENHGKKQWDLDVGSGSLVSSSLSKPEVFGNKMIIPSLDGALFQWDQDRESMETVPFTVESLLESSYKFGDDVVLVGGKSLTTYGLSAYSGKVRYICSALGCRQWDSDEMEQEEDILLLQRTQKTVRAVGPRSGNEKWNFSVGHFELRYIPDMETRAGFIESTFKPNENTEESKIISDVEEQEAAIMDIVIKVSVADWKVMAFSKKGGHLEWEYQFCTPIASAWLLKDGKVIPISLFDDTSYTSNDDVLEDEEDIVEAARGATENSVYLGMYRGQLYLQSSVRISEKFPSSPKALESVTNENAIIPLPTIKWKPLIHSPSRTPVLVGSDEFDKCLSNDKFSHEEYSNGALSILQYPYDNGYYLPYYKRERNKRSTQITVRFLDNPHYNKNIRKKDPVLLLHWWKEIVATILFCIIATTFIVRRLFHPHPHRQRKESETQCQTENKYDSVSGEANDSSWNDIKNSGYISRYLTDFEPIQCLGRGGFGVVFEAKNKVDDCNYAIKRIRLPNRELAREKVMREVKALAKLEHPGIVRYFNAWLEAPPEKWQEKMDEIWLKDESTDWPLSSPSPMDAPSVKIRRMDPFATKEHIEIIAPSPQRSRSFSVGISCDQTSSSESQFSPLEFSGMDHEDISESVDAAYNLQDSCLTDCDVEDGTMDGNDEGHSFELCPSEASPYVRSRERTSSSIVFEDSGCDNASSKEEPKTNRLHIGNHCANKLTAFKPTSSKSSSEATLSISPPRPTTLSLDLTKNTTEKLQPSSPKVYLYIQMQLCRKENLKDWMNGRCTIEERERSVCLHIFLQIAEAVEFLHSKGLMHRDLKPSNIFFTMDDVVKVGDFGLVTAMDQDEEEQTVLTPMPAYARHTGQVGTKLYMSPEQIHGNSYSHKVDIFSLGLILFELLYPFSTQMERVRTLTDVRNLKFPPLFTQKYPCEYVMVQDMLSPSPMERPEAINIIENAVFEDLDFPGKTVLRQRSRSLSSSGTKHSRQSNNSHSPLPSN
Redox H2O2 prof = compounds producing H2O2 with reducing agent – biochemical, NIH compound library profiling, artefact control for MLSCN library redox annotation, primary screen. 0.03% of 200,000 active. DTT-dependent redox cycling H2O2, phenol red/HRP absorbance; 100% = 100 µM peroxide control, 0% = buffer. activation, % at 10 µM;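 active = activation of at least 50% relative to the plate's high and low controls in the primary single-dose screen; inactive = activation below 50%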;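 note: compound incubated with DTT at 0.8 mM final as the reducing agent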
WT yeast gro inh = growth inhibition of WT yeast, mitochondrial fusion screen; AID 1362; 2.1% of 190,000 active; inhibition, % at 10 µM; mitochondrial fusion phenotypic screen, WT strain; in the data active = inhibition above about 58%; tested in S. cerevisiae
* = called active by the depositor; · = no result shown. Only some compounds are listed: those with a hit (about 2.4% of all), similar ones and a draw of the others.

SMILES	L929 necroptosis	PKD1 inh	TNF death inh	PERK inh	Redox H2O2 prof	WT yeast gro inh
CN(C(=O)Cn1nnc(-c2cccnc2)n1)C1CCCCC1	0.4	·	4.5	0.8	·	·
NNc1nc2ccc(F)cc2s1	-0.5	1.4	-1.2	-1.1	-0.1	64.7*
S=c1[nH]nc(CSCCOc2ccc(Cl)cc2Cl)o1	0.6	·	-0.7	0.1	·	·
CCC(C(=O)Nc1cccc(C(=O)O)c1)c1ccccc1 (stereo not drawn)	14.2	-6.5	0.7	1.7	-0.1	-16.2
O=C(Cn1c(/C=C/c2ccccc2)nc2ccccc21)Nc1ccc(F)cc1	-1.0	13.4	2.5	-0.8	-0.1	68.2*
Cc1ccc(-c2nn(CC(=O)O)c(=O)c3ccccc23)cc1	-0.4	-7.3	-2.2	1.2	0.6	5.1
CC(=O)c1ccc(NS(=O)(=O)c2ccccc2)cc1	-0.3	-7.8	5.3	-0.2	2.2	-6.9
c1cncc(-c2ccnc3ncnn23)c1	0.2	-2.7	0.0	1.1	-0.5	-4.2
Cc1ccc(C)c2nc3sc(C(=O)O)cc3cc12	1.5	7.0	1.5	1.0	-0.5	-12.4
Cc1cc(-c2nnc(CCC(=O)NC(C)c3ccc(F)cc3)o2)no1 (stereo not drawn)	0.3	0.7	-0.6	-0.1	-0.8	2.6
O=C(Nc1nc(-c2cccs2)c(C(=O)C(F)(F)F)s1)c1ccccc1	-0.8	-9.6	-1.2	0.2	-0.4	60.0*
COc1ccc(CSCCNC(=S)Nc2ccccc2)cc1Cl	-0.3	2.2	0.0	0.4	-1.2	77.0*
O=C(CN1CCN(c2ccccc2)CC1)N1N=CCC1c1ccccc1 (stereo not drawn)	0.3	-5.8	39.1	0.5	1.7	20.0
C/C(=N\NC(=O)COc1ccc(C(C)(C)C)cc1)c1ccc(-n2ccnc2)cc1	0.7	-8.0	2.3	0.1	-0.3	70.6*
Cc1ccc(Cl)cc1N1CCN(Cc2nnnn2C2CCCCC2)CC1	1.1	6.7	3.0	0.4	0.0	73.5*
CC1CCN(Cc2cc(=O)oc3ccc4ccccc4c23)CC1	-0.7	·	1.8	-0.6	·	·
O=c1oc2cc(Oc3c([N+](=O)[O-])cc(C(F)(F)F)cc3[N+](=O)[O-])ccc2c2c1CCCC2	-0.1	3.0	-9.7	0.5	-1.2	62.2*
CNC(=O)COc1ccc(S(=O)(=O)Nc2ccc(C)cc2)cc1	0.0	·	2.4	0.8	·	·
Cc1cc(C)c(S(=O)(=O)Nc2ccc3c(c2)CCC3)c(C)c1	0.9	-12.9	-1.3	-0.8	-0.9	77.1*
Cc1ccccc1CSCCNC(=S)Nc1ccccc1	-0.7	5.9	-4.9	0.1	-0.3	70.9*
Cc1ccc(/C=C2\CC(C)CC3=C2NC(=S)NC3c2ccc(C)cc2)cc1 (stereo not drawn)	-0.8	·	-6.0	-0.6	·	·
CC(C)(C)c1ccc(-c2noc(-c3ccc4c(c3)CCO4)n2)cc1	0.9	·	0.1	0.8	·	·
COc1ccc(N/C(N)=N/c2nc(CSc3ccc(C)cc3)cc(=O)[nH]2)cc1	2.2	7.6	-2.6	0.5	0.0	80.3*
O=c1c2c(nc3nc(NCc4cccc5ccccc45)[nH]n13)CCC2	0.5	-2.1	1.3	0.5	-0.1	-22.9
Cc1ccc(C(C)n2cc(C(=O)NCc3ccccn3)nn2)cc1 (stereo not drawn)	0.3	0.3	2.9	0.0	-0.9	7.9
SMILES	L929 necroptosis	PKD1 inh	TNF death inh	PERK inh	Redox H2O2 prof	WT yeast gro inh
Cc1cc(Oc2nc3c(C)cccn3c(=O)c2/C=C(\C#N)S(=O)(=O)c2ccccc2)ccc1Cl	0.6	-5.7	-8.3	1.3	1.6	24.1
O=C(Nc1ccccc1-c1ccccc1)C1CCCN(c2ncccn2)C1 (stereo not drawn)	0.2	-1.6	-0.8	0.0	-0.3	44.6
CC(C)CC(=O)NS(=O)(=O)c1ccc(NS(C)(=O)=O)cc1	1.7	1.1	0.1	0.2	-0.5	-3.5
CC(C)(C)c1ccccc1NC(=O)NC1CCN(Cc2c(F)cccc2Cl)CC1	1.8	·	-1.2	0.3	·	·
CCOC(=S)SCC(=O)Nc1nc(-c2ccc(Br)cc2)cs1	-0.2	1.1	-11.8	0.8	0.6	73.6*
CCc1nnc(NC(=O)CSc2nc3ccc(OC)cc3[nH]2)s1	41.0	0.1	0.3	-0.3	0.1	-8.5
c1ccc(-c2csc3ncnc(NCC4COc5ccccc5O4)c23)cc1 (stereo not drawn)	-0.3	2.5	-14.8	-1.4	0.8	72.2*
COc1ccc(C(C)=O)cc1CSc1nc2ccccc2c(=O)n1-c1ccccc1	-0.4	1.7	-0.4	-0.5	0.2	32.8
CC1=CC(C)(C)N(S(=O)(=O)c2ccc(F)cc2)c2ccc(C)cc21	-0.2	7.3	-6.6	-0.9	0.0	81.0*
CSC1=NC(C)(C)C=C(/C=C/c2ccc(Cl)cc2Cl)N1	-0.8	-6.4	-7.4	0.4	-1.0	68.0*
CCOC(=S)SCC(=O)Nc1nc(-c2ccccc2)cs1	1.6	-0.7	-9.2	0.3	0.7	79.8*
O=C(/C=C/c1cccc(O)c1)c1ccc(N2CCOCC2)cc1	3.1	·	-12.7	0.7	·	·
CCc1nnc(NC(=O)Nc2ccccc2OC)s1	0.4	5.4	-3.6	0.2	0.3	58.5*
CCOc1cc(C(N)=O)cc(Br)c1OC	-0.7	-5.7	-0.2	4.9*	-0.8	10.0
Cc1cc(C)n(CC(O)Cn2c3ccc(Br)cc3c3cc(Br)ccc32)c(=O)n1 (stereo not drawn)	-0.1	2.8	-2.6	-0.1	-0.1	91.3*
Clc1ccc(-n2nnnc2-c2cnc3ccc(Cl)cc3c2-c2ccccc2)cc1	1.8	·	-1.8	-1.0	·	·
COc1ccc(CCNC(=O)CSc2nc3[nH]ncc3c(=O)n2-c2ccc(C)c(Cl)c2)cc1OC	-1.4	-1.7	-3.0	0.4	0.3	15.1
O=C(Nc1ccccc1)c1ccsc1	0.4	5.5	5.7	0.7	0.0	-2.5
COc1cc2c(cc1NC(=O)c1cccc(Br)c1)CCCC2	0.0	-5.8	-2.4	0.3	1.7	72.5*
C=CCn1c(=NC(=O)CC)n(C)c2ccccc21	-0.1	0.8	0.0	0.4	-0.3	-0.6
Cn1c(=O)c([N+](=O)[O-])c(NCc2ccc3c(c2)OCO3)c2ccccc21	0.9	·	2.1	0.4	·	·
COc1ccc(/C=C/C(=O)C(C(N)=O)=C2SCCS2)cc1	0.8	1.6	2.3	0.8	-0.4	-8.1
COc1ccc(-c2nc(-c3ccccc3)[nH]c(=O)c2C#N)cc1	1.6	-6.4	-1.9	1.8	-4.2	79.6*
CCCn1nnc(NC(=O)c2ccc3c(c2)OCO3)n1	-0.1	·	-1.3	1.0	·	·
